We go through 23 compounds from PubChem BioAssay (NCATS).

Assay [1] in a line: Primary qHTS for small molecule stabilizers of the endoplasmic reticulum resident proteome: Secreted ER Calcium Modulated Protein (SERCaMP) assay (AID 1508630). In outline:
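GLuc-SERCaMP-expressing SH-SY5Y cells, pretreated 16 h with compound, are challenged with thapsigargin to empty ER calcium stores; after 4 h, coelenterazine is added directly to the medium and luminescence is imaged.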
(In qHTS, concentration-response curves come from the screen itself.)

Assay [2] is described as follows: Primary qHTS for inhibitors of nuclear receptor binding SET domain protein 2 (NSD2) in an isogenic RCH-ACV NSD2 p.E1099K mutant (9B) (AID 1645876). Further: nearly all actives have a fitted effect of over 70% in size. Further: potency means the concentration at half of the fitted maximal effect.
A short description of assay [3]: Primary qHTS for inhibitors of nuclear receptor binding SET domain protein 2 (NSD2) in an RCH-ACV wild type WT cells (2C) (AID 1645877). Further: nearly all actives have a fitted effect of over 70% in size. Further: potency means the concentration at half of the fitted maximal effect.
Assay [4] has as its target Cytochrome P450 2D6 (Homo sapiens) (UniProt P10635). The experiment in a line: Cytochrome P450 family 2 subfamily D member 6 (CYP2D6) small molecule antagonists: luciferase biochemical (cell-free) qHTS assay (AID 1645840; active means well fitted curve in the direction sought with a large enough effect in the repeat runs; an effect the other way counts as inactive or inconclusive; further: series mostly up to about 57 µM; nearly all actives have a fitted effect of over 55% in size). In outline:
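P450-Glo luminescent screen: recombinant CYP2D6 enzyme–proluciferin substrate mix preincubated with compound 10 min at room temperature, then NADPH regeneration added for 1 h at room temperature. Detection reagent added for 20 min; luciferin light read as relative luminescence units.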

Assay [5] has as its target Cytochrome P450 2C9 (Homo sapiens) (UniProt P11712). The experiment in a line: Cytochrome P450 family 2 subfamily C member 9 (CYP2C9) small molecule antagonists: luciferase biochemical (cell-free) qHTS assay (AID 1645842; active means well fitted curve in the direction sought with a large enough effect in the repeat runs; an effect the other way counts as inactive or inconclusive; further: potency means the concentration at half of the fitted maximal effect; nearly all actives have a fitted effect of over 55% in size). In outline:
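Luminescence, after 20 min with luciferin detection reagent, reflected CYP2C9 turnover during a 1 h NADPH-driven reaction at 37C. Enzyme-substrate mix contained 0.4% bovine serum albumin and was preincubated with compound 10 min at room temperature.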

“And” between values parts separate entries of the source, which are not always exact repeats. Identical values can stand only once. Inconclusive results are not listed. The source made the active and inactive calls. Unless noted, the call rests on the fitted dose curve; in most records, active means well fitted curve in the direction sought with a large enough effect; inconclusive means small, poorly fitted or top-dose-only effect, or another doubt; inactive means no such curve, though single readings can be large; an effect the other way counts as inactive or inconclusive.

Cytochrome P450 2C9 (Homo sapiens), sequence (P11712 whole entry, looked up): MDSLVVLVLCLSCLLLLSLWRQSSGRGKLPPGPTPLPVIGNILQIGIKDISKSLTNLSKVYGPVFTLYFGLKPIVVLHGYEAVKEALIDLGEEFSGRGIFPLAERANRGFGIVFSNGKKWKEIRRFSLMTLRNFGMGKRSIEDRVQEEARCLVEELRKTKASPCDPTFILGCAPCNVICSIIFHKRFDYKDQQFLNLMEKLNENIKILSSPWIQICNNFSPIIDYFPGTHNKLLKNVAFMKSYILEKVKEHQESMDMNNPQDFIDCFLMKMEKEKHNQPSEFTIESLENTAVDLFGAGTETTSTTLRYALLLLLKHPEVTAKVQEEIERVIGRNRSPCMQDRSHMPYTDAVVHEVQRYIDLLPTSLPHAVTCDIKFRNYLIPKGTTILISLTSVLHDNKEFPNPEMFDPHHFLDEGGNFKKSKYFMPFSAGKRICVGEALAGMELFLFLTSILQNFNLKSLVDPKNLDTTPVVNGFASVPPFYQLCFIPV
Cytochrome P450 2D6 (Homo sapiens), sequence (P10635 whole entry, looked up): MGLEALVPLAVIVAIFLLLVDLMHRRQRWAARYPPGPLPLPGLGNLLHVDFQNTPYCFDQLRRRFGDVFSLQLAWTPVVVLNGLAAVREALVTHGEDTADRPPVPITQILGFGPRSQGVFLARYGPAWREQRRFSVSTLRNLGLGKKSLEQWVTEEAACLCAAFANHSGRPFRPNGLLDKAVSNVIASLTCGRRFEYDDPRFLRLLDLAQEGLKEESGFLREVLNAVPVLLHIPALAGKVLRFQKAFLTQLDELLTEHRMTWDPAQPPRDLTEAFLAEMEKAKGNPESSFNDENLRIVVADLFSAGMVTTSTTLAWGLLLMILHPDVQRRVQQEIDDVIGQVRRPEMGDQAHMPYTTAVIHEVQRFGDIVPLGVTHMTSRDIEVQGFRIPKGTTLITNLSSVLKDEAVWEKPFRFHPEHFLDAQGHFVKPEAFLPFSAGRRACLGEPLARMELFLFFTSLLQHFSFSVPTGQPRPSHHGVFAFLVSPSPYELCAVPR

As to `O=c1[nH]c(=O)n(C2CCCO2)cc1F` (stereo unspecified), the Potency result in assay [1], in assay [2] and in assay [3] was “inactive” throughout.

As to `CCN(CC)CCNC(=O)c1ccc2nc(-c3ccccc3)c(-c3ccc(CN4CCC(n5c(=O)[nH]c6ccccc65)CC4)cc3)nc2c1`, in assay [1], the Potency entry was “inactive”. The Potency in assay [2] is 2.58 µM (active) and 3.32 µM (active); in assay [3], 2.58 µM (active) and 4.17 µM (active).

`O=C1CCC[C@@H]2[C@H]3CCC[N+]4([O-])CCC[C@@H](CN12)[C@@H]34` (stereo partly specified): the Potency entry in assay [1], in assay [2] and in assay [3] was “inactive” in each case.

For the compound `CN1c2cc(O)c(N=NC(N)=O)cc2CC1S(=O)(=O)O` (stereo unspecified), the Potency result in assay [1], in assay [2] and in assay [3] was “inactive” in each case.

In the case of `N#CCNC(=O)c1ccc(-c2ccnc(Nc3ccc(N4CCOCC4)cc3)n2)cc1`, in assay [1], the Potency entry was “inactive”. For the same compound, the Potency was 817 nM (active) and 2.63 µM (active) in assay [2]; 1.15 µM (active) and 2.95 µM (active) in assay [3].

Take `COc1cc(OC2CCN(C)CC2)ccc1Nc1ncc2c(n1)n(C1CCCC1)c(=O)n2C`: in assay [1], the Potency entry is “inactive”. In addition, the Potency was 5.25 µM (active) in assay [2] and 3.72 µM (active) in assay [3].

Regarding `O=c1[nH]nc(Sc2ncc([N+](=O)[O-])s2)n1-c1ccc2c(c1)OCCO2`, in assay [1], the Potency result was “inactive”. Besides, the Potency in assay [2] and in assay [3] was 7.42 µM (active) each time.

For `CN1CC[C@@H](c2c(O)cc(O)c3c(=O)cc(-c4ccccc4Cl)oc23)[C@@H](O)C1`, in assay [1], the Potency entry was “inactive”. Moreover, the results for the Potency in assay [2] and in assay [3] were 0.372 µM (active) and 0.332 µM (active), respectively.

In the case of `COc1cc(C(C)C)c2c(c1)S(=O)(=O)N(COc1cc(=O)n3cccc(OCCN4CCCCC4)c3n1)C2=O`, the Potency result in assay [1] is “inactive”. For the same compound, the Potency is 14.8 µM (active) in assay [2] and 10.5 µM (active) in assay [3].

As to `C[C@@H](Oc1cc(-n2cnc3ccc(CN4CCN(C)CC4)cc32)sc1C(N)=O)c1ccccc1C(F)(F)F`, in assay [1], the Potency entry was “inactive”. Besides, the results for the Potency in assay [2] and in assay [3] were 0.0295 µM (active) and 0.0417 µM (active), respectively.

Take `COc1cc2ncn(-c3cc(OCc4ccccc4C(F)(F)F)c(C(N)=O)s3)c2cc1OC`: in assay [1], the Potency result was “inactive”. Also, the Potency in assay [2] was 562 nM (active) and 1.05 µM (active); in assay [3], 794 nM (active) and 1.18 µM (active).

`CC(C)(C)c1cc(C(C)(C)C)c(NC(=O)c2c[nH]c3ccccc3c2=O)cc1O`: the Potency entry in assay [1] is “inactive”. In addition, the Potency was 14.8 µM (active) in assay [2] and 16.6 µM (active) in assay [3].

For the compound `C[C@@H]1COC(Nc2ccc3ncnc(Nc4ccc(OCc5nccs5)c(Cl)c4)c3c2)=N1`, the Potency entry in assay [1] was “inactive”. The results for the Potency in assay [2] and in assay [3] were 13.2 µM (active) and 11.8 µM (active), respectively.

Take `CC(=O)OCCN1C(=O)c2c(C)nc3ccc(S(=O)(=O)N4CCOCC4)cc3c2C1=O`: the Potency entry in assay [1], in assay [2] and in assay [3] was “inactive” throughout.

`COc1cc2c(Nc3ccc(NC(=O)c4ccccc4)cc3)ncnc2cc1OCCCN1CCOCC1`: the Potency result in assay [1] was “inactive”. Further, the Potency in assay [2] is 5.15 µM (active) and 4.68 µM (active); in assay [3], 5.15 µM (active) and 934 nM (active).

As for `c1cc(-c2cnn3cc(-c4ccc(OCCN5CCCCC5)cc4)cnc23)ccn1`, in assay [1], the Potency entry was “inactive”. Also, the Potency was 3.66 µM (active) and 3.72 µM (active) in assay [2]; 2.91 µM (active) and 3.32 µM (active) in assay [3].

In the case of `COc1cccc2nc(-c3cccs3)nc(NN3C(=O)C=C(C)C3=O)c12`, in assay [1], the Potency entry was “inactive”. In addition, the Potency in assay [2] is 0.372 µM (active); in assay [3], 0.263 µM (active).

`Cc1ccc(C(N)=O)cc1Nc1nccc(-c2cn(C(C)C)c3cnccc23)n1`: the Potency entry in assay [1] is “inactive”. The Potency was 3.32 µM (active) in assay [2] and 1.66 µM (active) in assay [3].

Take `Cc1cc(Nc2cc(N3CCN(C)CC3)nc(Sc3ccc(NC(=O)C4CC4)cc3)n2)n[nH]1`: the Potency result in assay [1] was “inactive”. The Potency in assay [2] is 0.296 µM (active); in assay [3], 0.0468 µM (active).

As to `Nc1cc(C(F)(F)F)c(-c2cc(N3CCOCC3)nc(N3CCOCC3)n2)cn1`, the Potency entry in assay [1] was “inactive”. In addition, the Potency was 578 nM (active) and 1.18 µM (active) in assay [2]; 728 nM (active) and 934 nM (active) in assay [3].

Turning to `COc1cc(Nc2ncc(F)c(Nc3ccc4c(n3)N(COP(=O)(O)O)C(=O)C(C)(C)O4)n2)cc(OC)c1OC`, the Potency result in assay [4] was “inactive”. Also, the Potency in assay [5] was 10.7 µM (active); in assay [2], 1.29 µM (active) and 5.17 µM (active) and 1.48 µM (active); in assay [3] it was 1.15 µM (active) and 5.17 µM (active) and 1.66 µM (active).

For `Cc1cn2c(-c3cn[nH]c3)cnc2c(Nc2ccc(C(=O)N3CCNCC3)cc2F)n1`, the Potency result in assay [1] is “inactive”. Also, the Potency in assay [2] was 9.16 µM (active); in assay [3], 12.9 µM (active).

For `CCS(=O)(=O)c1cccc(-c2cc(C(=O)NC3CCN(C)CC3)c(C)c3[nH]c4ncc(C)cc4c23)c1`, the Potency result in assay [4] was “inactive”. Moreover, the Potency in assay [5] was 4.77 µM (active); in assay [2] it was 113 nM (active) and 166 nM (active); in assay [3], 35.8 nM (active) and 41.7 nM (active).
